Each structure is given as a SMILES string. In all, about 140,000 compounds went through this assay and about 320 (0.23%) were called active. The list comes from a sample in which actives are over-represented; it also holds similar structures and randomly drawn compounds. A number with no mark means an inactive call. Rule as the data show it: active = z-score mostly below about -2.9 (no sharp cut-off); inactive = mostly above about -1.9.

The results in this text go back to PubChem BioAssay AID492967 (ICCB-Longwood Screening Facility, Harvard Medical School, 2010).

The subject of the experiment is CapD gamma-glutamyltranspeptidase (Bacillus anthracis Ames Ancestor). Briefly: inhibition of CapD gamma-glutamyltranspeptidase – biochemical, fluorescence intensity, primary screen (AID 492967). The conditions noted are these: purified CapD enzyme, fluorescence intensity read-out; hits give low values.
As for `O=C1NC(=S)N/C1=C\c1c(F)cccc1Cl`, the z-score is -4.06 (active).
In the case of `CCOC(=O)C1=NN(C(=O)CCc2ccccc2)C(O)(c2ccc(Cl)cc2)C1` (stereo not drawn) it was -1.38; in that of `O=C1CSC(c2ccccc2)C(=O)N1c1ccc(Br)cc1` (stereo not drawn), 0.345; in that of `CCCCc1ccc2nc(N)sc2c1`, -0.715.
In the case of `O=C1CCCC2=C1C(c1ccc(Cl)cc1)c1c(ccc3ccccc13)N2` (stereo not drawn) it was 0.255.
In the case of `CSc1ccc(-c2ncnn2-c2ccc(Cl)cc2)cc1` it was -0.715; in that of `O=C(Nc1nccs1)c1cc(=O)c2ccccc2o1`, -0.41.
For the compound `Cc1cccc(-n2nc3c(c2NC(=O)/C=C\c2ccco2)CSC3)c1C`, the z-score was -4.94 (active).
With `CC(=O)N1CCCN(S(=O)(=O)c2cccc3nonc23)CC1`, the z-score was -0.285.
In the case of `CCCNC(=O)Nc1ccc2snnc2c1` it was 26.7; in that of `O=C(O)CSc1ncn(-c2ccccc2)n1`, 0.115.
In the case of `CC(C)C(=O)Nc1c2c(nn1-c1ccccc1)CSC2` it was 0.225.
In the case of `COc1cc(NC(=O)c2cc(N(C)C)nc(N(C)C)n2)cc(OC)c1` it was 4.64; in that of `CCO/C=C1\C(=O)N(c2ccc(C)cc2C)C(=O)c2cc(OC)ccc21`, 0.06; in that of `CCOC(=O)c1cc(C#N)c(C)nc1N1CCN(C(=O)OCCN2CCN(Cc3cc4c(cc3Cl)OCO4)CC2)CC1`, -0.455.
On to `O=C(O)Cn1cc(/C=C2\C(=O)NN(c3ccccc3)C2=O)c2ccccc21`, for which the z-score is -6.26 (active).
In the case of `COC(=O)c1c(NC(=O)Cn2nc([N+](=O)[O-])c(Br)c2C)sc2c1CCC(C)C2` (stereo not drawn) it was -0.48.
The value for `C/C(=N\NC(=O)C1CCCCC1)c1cccs1` was -0.47; that for `COc1cc(/C=C2/N=C(c3ccc(Cl)c([N+](=O)[O-])c3)OC2=O)cc(OC)c1OC` was 0.85; that for `CCOc1cccc2cc(C(=O)Nc3ccc(Oc4ccccc4)cc3)c(=O)oc12` was 1.48.
The value for `Cc1c(Cl)cccc1NC(=O)c1ccc(-n2cccn2)c([N+](=O)[O-])c1` was 2.56.
As to `Cc1ccc2c(c1)-c1onc(C(=O)NC3CCCCC3)c1CO2`, the z-score is 3.98.
On to `CCN1C(=O)/C(=C2/Sc3ccccc3N2C2CCCCC2)SC1=S`, for which the z-score was -0.02.
In the case of `COC(=O)c1sc(-c2cccs2)cc1NS(=O)(=O)c1ccccc1` it was 41.9; in that of `CN(C)/C=C/C(=O)C(Cc1ccc(Cl)cc1)Cc1ccc(Cl)cc1`, -0.33; in that of `CCCCOc1ccc(C(=O)Nc2ccc3nc(SCC(=O)NCC4CCCO4)sc3c2)cc1` (stereo not drawn), 0.345.
In the case of `CC(C)(C)c1ccc(OCCCn2c(=O)sc3ccccc32)cc1` it was 0.35; in that of `CCOc1ncccc1C(=O)Nc1cccc(C(F)(F)F)c1`, -0.145.
